The results in this text go back to PubChem BioAssay (NCATS).

Molecules are shown by their SMILES. Records with an inconclusive call do not appear. Calls of active or inactive are those of the source. Calls follow the shape of the dose curve; as a rule, active = well fitted curve in the direction sought with a large enough effect; inconclusive = small, poorly fitted or top-dose-only effect, or another doubt; inactive = no such curve, though single readings can be large or run the other way.
% is scaled to controls: 0 for no effect and ±100 for the full control effect; potency is read from the fitted curve at half-maximal effect.

This assay is described as follows: qHTS for Inhibitors of the vitamin D receptor (VDR): Hit Validation using a Texas Red Assay (AID 602201). Conditions: VDR coregulator binding, Texas Red fluorescence polarization, agonist-bound VDR ligand-binding domain; series mostly up to 57.1 µM; activity, negative = inhibition: at the top concentration. Put shortly:
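Fluorescence polarization with 1.5 uM VDR-LBD, LG19078 and 7 nM Texas Red (final). After 2 hours at ambient temperature, read at Ex 595 nm/Em 615 nm.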
For orientation: qHTS replaces the single test concentration by a dilution series.
Consider `O=C1Nc2ccccc2/C1=C/C(=O)c1cccs1`, for which the Potency is 28.2 µM (active). On the same count and under the same terms, the result for `Nc1c(N2CCCC2)cc(Cl)c2nonc12` reads 3.98 µM (active). Regarding `Cc1cc(C(C2C(=O)CC(C)(C)CC2=O)C2C(=O)CC(C)(C)CC2=O)cc(C)c1OC(F)F`, the “activity, negative = inhibition” value is -17.3% (inactive).

Regarding `O=C(/C=C/c1ccccc1Cl)c1cccnc1`, the “activity, negative = inhibition” value is -19.7% (inactive).

For `S=C(NNc1ccnc2cc(Cl)ccc12)Nc1ccccc1Cl`, the Potency was 14.1 µM (active). For `Cc1ccc(NC(=O)c2nc(S(=O)(=O)Cc3ccccc3F)ncc2Cl)cc1`, the Potency was 2.82 µM (active). On to `COc1ccc(OC)c2c1C(=O)C(Cl)=C(Cl)C2=O`, for which the Potency was 7.08 µM (active). For the compound `N#Cc1c(Nc2ccc(Cl)cc2)s[nH]c1=O`, the “activity, negative = inhibition” value was -3.75% (inactive). For the compound `COc1cc(/C=C/C(=O)c2cccc([N+](=O)[O-])c2)cc(OC)c1OC`, the Potency is 4.47 µM (active). Take `c1ccc(OCc2nn3c(Cn4nnc5ccccc54)nnc3s2)cc1`: the Potency was 14.1 µM (active). On the same count and under the same terms, as for `Cc1cccc(/C=C/C(=O)c2ccc([N+](=O)[O-])o2)c1`, the figure is 1.78 µM (active); as for `O=C1C=C(c2ccccc2)C(=O)N1Nc1ccccc1`, 3.55 µM (active); as for `COC(=O)/C=c1/sc2nc3ccccc3n2c1=O`, 8.91 µM (active).

Take `Oc1ccc(C(=S)N2CCN(c3cccc(Cl)c3)CC2)cc1`: the “activity, negative = inhibition” value is -11% (inactive). Take `CCc1ccc(-n2nc3cc(C)c(N)cc3n2)cc1`: the Potency was 15.8 µM (active).

Turning to `CS(=O)(=O)c1ccc(C(=O)OCc2nnc(-c3ccc(Cl)cc3)o2)cc1[N+](=O)[O-]`, the Potency was 8.91 µM (active). For `NC(=O)c1ccc(N=C2C(=O)Nc3ccc([N+](=O)[O-])cc32)cc1`, the Potency is 1.41 µM (active).
